Records with an inconclusive call do not appear. Values without a mark were called inactive. Calls come from the whole dose curve; as a rule, active = well fitted activation curve with a large enough effect in the repeat runs; inconclusive = weak or mixed curves; inactive = flat fitted curve, though single readings scatter. Where a SMILES comes first, the peptide text is derived from it.
test: A CellTox Green Cytotoxicity Assay to monitor cytotoxicity in HEK293 cells - 24 hour (AID 1224875); settings: CellTox Green fluorescence; series mostly up to 76.8 µM; activity change: at the top concentration; note: nearly all actives have a fitted effect of over 45% in size
Procedure, shortened: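 Cytotoxicity was tracked continuously in HEK293 cells by a DNA-binding dye excluded from viable cells. Compounds were transferred in DMSO 5 h after seeding; fluorescence was recorded at intervals up to 40 h.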
% is set by controls: 0 for no effect and ±100 for the full control effect.

SMILES | activity change
CCO | -14.3%
CC1=C(O)C(=O)C(C)O1 (centres undefined) | 14.3%
COP(=O)(O)OP(=O)(O)OC | -17.2%
COC(=O)c1ccccc1C(=O)O | -13.6%
CCCCCCCCCCCCCCCCCCOCCO | 5.76% [at 15.8 µM, active compounds read high]
CCNC(=O)NCc1cccc(Cl)c1 | -15.2% [at 35.3 µM, active compounds read high]
OC1OCCOC1O (centres undefined) | -6.6%
Cc1c(Cl)cccc1Cl | -9.82%
CC(=O)OC1CCCCC1C(C)(C)C (centres undefined) | -17.4%
CCCCCCC1(C)CCC(=O)O1 (centres undefined) | -2.29%
C=CCCCCCCCC | -0.903%
Cc1cc(C)c(C(=O)O)c(C)c1 | 6.45%
CC1(C)Cc2cccc(N)c2O1 | 6.28%
COC(C)(OC)OC | 1.84%
O=C(NCN1CCOCC1)c1cnccn1 | 7.72% [at 35.3 µM, active compounds read high]
COc1cc(/C=C/C(N)=O)cc(OC)c1OC | 0.859% [at 35.3 µM, active compounds read high]
CCCCOCC(C)O (centres undefined) | -5.53%
COC(=O)CCCCC(CCSS/C(CCO)=C(\C)N(C=O)Cc1cnc(C)nc1N)SC(C)=O (centres undefined) | -2.3% [at 35.3 µM, active compounds read high]
C[C@]12CCC(=O)C=C1CC[C@H]1[C@@H]3CC[C@](O)(C(=O)CO)[C@@]3(C)C[C@H](O)[C@@]12F | 0.0814% [at 35.3 µM, active compounds read high]
CCn1cc(C(=O)O)c(=O)c2cnc(N3CCCC3)nc21 | 4.09% [at 6.97 µM, active compounds read high]
C[C@@H](O)C(=O)O | -9.25%
O=C(Cl)c1ccccc1[N+](=O)[O-] | 10.2%
CC(=O)N[C@@H](CO)C(=O)N[C@@H](CC(=O)O)C(=O)N[C@@H](CCCCN)C(=O)N1CCC[C@H]1C(=O)O (Ac-SDKP-OH) | -5% [at 35.3 µM, active compounds read high]
COc1cc(OC)nc(O[C@H](C(=O)O)C(OC)(c2ccccc2)c2ccccc2)n1 | -19.4% [at 35.3 µM, active compounds read high]

Reference: PubChem BioAssay (Tox21)
